Experimental data as given in ChEMBL document CHEMBL3988442, “University of Dundee, Small-Polar-MMV Screening Library” (2021).
Where “and” joins values, the source holds several entries; their conditions need not be identical. Equal values may be shown once. The campaign covered roughly 34,000 compounds. About 290 (0.85%) showed an effect of 50% or more. The sample as a whole holds a higher share of strong results than the screen did.

System: Plasmodium falciparum
Assay: Plasmodium falciparum sporozoite viability assay
Format: functional, organism-based
Design: scale not given: in the data most compounds retested in dose-response had high values

Structure (SMILES)	Percent Effect [%]	Percent Effect (10 mM as filed; unlikely as a test dose)
Cn1cnc2c1CCN(CCOc1ccc(C#N)cc1)C2	2.022	
Cc1ccc(CN2Cc3nccn3CC(Cn3cccn3)C2)s1.O=C(O)C(F)(F)F (stereo not given)	14.89	
CSc1ccc(OCCN2CCNC(=O)CC2)cc1	-10.56	
O=C(Cn1cnc2cc3c(cc21)OCCCO3)NC1CCCCC1		58.19% and 56.08% and 47.01%
O=C1NCCN2CCN(C(=O)NCCc3ccccc3)CC12 (stereo not given)		64.04% and 69.93%
COC(=O)CSCc1noc(-c2ccc(Cl)cc2)n1		72.7% and 74.65%
c1ccc(-c2noc(CCCN3CCCC3Cn3cncn3)n2)cc1 (stereo not given)		40.22% and 41.76% and 47.25%
Cc1cccc(Nc2cc(C3CCCN(CC(N)=O)C3)ccn2)n1.O=CO.O=CO (stereo not given)		98.38% and 92.39% and 79.92%
O=C(CCn1ccnc1)N1CCC(c2nnc(-c3ccccn3)o2)CC1	18.74	
Cn1cnc2cc(NC(=O)c3n[nH]c4c3CCC4)ccc21		-48.98% and -33.08%
Cn1cnc(-c2cc(C(=O)N3CCOCC3)c3ccccn23)c1	-1.371	
CC(Nc1nccc(CCC(F)(F)F)n1)c1nc(-c2ccncc2)no1 (stereo not given)		-11.17% and -18.73%
NC(=O)c1cc(C2CCCN(CCOCC3CC3)C2)n[nH]1 (stereo not given)	-0.5536	
Cc1ccc(CN(CCN(C)C)Cc2ccnn2C2CCCCO2)o1.O=C(O)CC(O)(CC(=O)O)C(=O)O (stereo not given)	-4.714	
COCCn1ccc2c(NC(=O)c3n[nH]c4c3CCC4)cccc21		-3.571% and -16.58% and -12.91%
CCn1cnnc1CNC(=O)N1CCC(CN2CCCCCC2)CC1	4.778	
COc1ccc2cc(C3CN(C(=O)CCNC(C)=O)CCO3)ccc2c1 (stereo not given)		97.44% and 100.2% and 98.47%
CC(C)(C)n1ncc2c1CCCC2NCc1cccc2c1OCCO2 (stereo not given)		39.28% and 33.56% and 65.68%
CN(C)CCO[C@H]1CN(Cc2ccco2)[C@@H]2COC[C@H]12.O=C(O)C(F)(F)F.O=C(O)C(F)(F)F	12.07	
O=C(NCc1ccc2c(c1)OCO2)[C@H]1C=CCN1c1ncccn1	-8.12	
CN(Cc1ccncc1)C1CC2(CCN(Cc3ccccn3)CC2)C1	-12.29	
Cc1nc(C)n(C2CCCN(C(=O)c3csc(CC(C)C)n3)C2)n1 (stereo not given)	0.06439	
CC(C)(CO)Nc1cc(-c2ccncc2)ncn1	-5.504	

Structure (SMILES)	Percent Effect [%]	Percent Effect (10 mM as filed; unlikely as a test dose)
CN(C)CCN(C)c1cc(N2CCN(c3ccccn3)CC2)ncn1	-8.534	
COc1c(CNCc2ccc3c(c2)OCO3)c(C(C)C)nn1C	7.092	
Cc1ccc(CNC(=O)NC(C)Cn2cccn2)cn1 (stereo not given)	11.6	
CCc1ncc(CN(C)C2CCN(C(C)C)CC2)cn1.O=C(O)CC(O)(CC(=O)O)C(=O)O	7.243	
O=C(O)c1ccc(=O)n(CC(c2ccc(Cl)cc2)N2CCOCC2)c1 (stereo not given)	5.86	
CCn1cnnc1C1CCN(C(=O)CCCOc2ccccc2)CC1		42.92% and 40.5% and 58.13%
Clc1ccc2nc(N3CCC(NCCCC4CCOC4)CC3)sc2c1 (stereo not given)		74.93% and 78.72%
N#Cc1cccc(N2CC3(CCN(C(=O)c4ccncc4)C3)CC2=O)c1.O=C(O)C(F)(F)F (stereo not given)	-19.71	
CNC(=O)c1ccc(C2CN(C(=O)COC)CCO2)nc1 (stereo not given)	-16.96	
CC(=O)Nc1ncc(S(=O)(=O)Nc2cccc(C)c2)s1		-25.8% and -18.95%
Cc1nc(-c2nnc[nH]2)sc1C(=O)N1CCCC1c1ccsc1 (stereo not given)	7.018	
Cc1nn(C)cc1C(=O)N1CCC(C(=O)c2nc3ccccc3s2)CC1	4.427	
Cc1nc(-c2c(C)noc2C)cc(C2CCN(S(=O)(=O)N(C)C)CC2)n1	10.55	
COc1ccc2c(c1)C(=O)NC1(CC2)CCN(Cc2ccncc2)C1 (stereo not given)	11.06	
O=C(Cc1ccc(F)cc1)NCCNc1cc(N2CCCC2)cnn1		2.363% and 4.651%
Cc1cncc(NC(=O)c2ccc(CN3CCCC(C(N)=O)C3)cc2)c1 (stereo not given)		-5.227% and 10.36%
O=C(NCCc1ccccc1)N1CCCCC1C1OCCO1 (stereo not given)		-48% and -64.36%
CN(C)c1ncc(-c2cncnc2)c(C2CNCCO2)n1.Cl (stereo not given)	-2.536	
CC(=O)N1CCC(c2ccnc(Nc3ccc(C)cn3)n2)C1 (stereo not given)		-6.604% and -1.275% and 4.318%
CC(C)(C)n1ncc2c1CCCC2NCc1ccc2c(c1)CCO2 (stereo not given)		65.53% and 54.34%
Nc1cccc(C2CN(C(=O)CN3CCOCC3)CCO2)n1 (stereo not given)	3.517	
CC(=O)Nc1nc(C(=O)N2CCCC(n3cncn3)C2)cs1 (stereo not given)		82.11% and 81.18% and 79.89%
Cc1cccc(CNC2CCCc3c2cnn3C)c1.Cl (stereo not given)	-1.28	

Structure (SMILES)	Percent Effect [%]	Percent Effect (10 mM as filed; unlikely as a test dose)
CCCc1cc(CNC2CCN(c3nc4ccccc4s3)CC2)on1		84.7% and 90.12%
CC1CN(c2ccccc2Cl)C(=O)CN1C(=O)c1c[nH]c(=O)c(Cl)c1 (stereo not given)	1.644	
O=C(c1[nH]nc(C2CC2)c1Cl)N1CCCC1		-32.9% and -32.97%
c1ccc2oc(CN3CCCC3Cn3cncn3)nc2c1 (stereo not given)	3.888	
CCC(=O)N1CCCC(c2nc(N(C)C)ncc2-c2ccc(F)cc2)C1 (stereo not given)	2.091	
Cl.Clc1ccccc1CN1CCc2nc(C3CCCNC3)ncc2C1 (stereo not given)	2.109	
COc1ccccc1CN1CCC2(CCC(C(=O)N(C)C)O2)CC1 (stereo not given)	9.72	
Cc1noc(C)c1CN(C)C(=O)NC1CCCN(S(C)(=O)=O)C1 (stereo not given)	9.671	
CNS(=O)(=O)Cc1cccc(CNC(=O)Nc2cn[nH]c2)c1	3.105	
Cc1cc(C)n(CC2CN(Cc3nc4ccccc4s3)CCO2)n1 (stereo not given)		66.96% and 52.93% and 45.91%
Cc1csc(CNC(=O)N2CCN(Cc3cc(C)on3)CC2)n1	3.68	
CN1CCCC1c1ccnc(C(=O)N(C)C2CCCCC2)c1 (stereo not given)	7.615	
Cc1ccccc1-n1c(C)cc(C(=O)N2CCn3c(C)nnc3C2)c1C		-10.25% and 8.528% and -8.016%
c1cnn(CC2CN(c3ncnc4[nH]ccc34)CCO2)c1 (stereo not given)	-8.614	
OC(COCc1ccccc1)CN1CCC(c2ccn[nH]2)CC1 (stereo not given)	8.709	
CN1CCOC(CNC(=O)CCCOc2ccccc2F)C1 (stereo not given)		51.69% and 61.26% and 47.35%
CCc1nc(CN2CCCN(Cc3cnn(C)c3)CC2)no1	-9.563	
CC(C)NC(=O)C1CN(C(=O)Nc2ccc(F)cc2)CC12CCOCC2 (stereo not given)	-6.778	
Cc1ccnn1-c1ccc(C(=O)N2CCCC(n3ccnc3)C2)cc1 (stereo not given)	2.837	
O=C(Cn1cnc2cc3c(cc21)OCCCO3)NC1CCCC1		34.04% and 26.95% and 25.51%
Cc1cc(C)n(C2CN(CCC(=O)NC3CCCCC3)C2)n1	-0.4038	
CN(C)c1ncc(-c2ccc(F)cc2)c(C2CNCCO2)n1.Cl (stereo not given)	8.117	
Cc1[nH]/c(=N\C(=O)c2csc(NCC(C)C)n2)sc1C		72.35% and 45.27% and 35.24%

Structure (SMILES)	Percent Effect [%]	Percent Effect (10 mM as filed; unlikely as a test dose)
Cc1ccc2c(c1)CN(C(=O)c1cnc(C)cn1)C(CN(C)C)CO2.Cl (stereo not given)	-2.552	
CC(C)c1nc2cc(NC(=O)c3n[nH]c4c3CCC4)ccc2n1C		73.89% and 87.21%
COc1ccc(CN2Cc3[nH]nc(C(=O)N(C)C)c3C2)cc1	11.47	
CCn1ccc(C(=O)N2CCOC(c3nc(-c4cccs4)no3)C2)n1 (stereo not given)		-10.26% and 14.68% and 1.172%
Cn1cc(C(=O)N2CCN(Cc3ccccn3)CC2)ccc1=O	-3.259	
COc1ccccc1CNC(Cc1cccs1)c1nc(C)cs1.Cl (stereo not given)	-2.216	
N#Cc1cc(NC(=O)c2ccccc2)ccc1N1CCC(O)CC1	-10.71	
Cl.Cl.NCC(=O)N1CCCC(c2ccnc(Nc3cnccn3)n2)C1 (stereo not given)	10.19	
Cc1cc2cc(C(=O)N[C@@H]3CC[C@@H](N4CCNC(=O)C4)[C@@H]3O)ccc2o1	-1.506	
Cl.Cl.Cn1nc(C2CNCCO2)cc1CCOc1ccc(Cl)cc1 (stereo not given)	-1.356	
CC(C)C(NC(=O)Nc1ccccn1)c1cccs1 (stereo not given)	14.64	
Cc1nc2ccccc2nc1CN1CCOC(Cn2cccn2)C1 (stereo not given)	6.321	
CCOc1ccccc1OC1CCN(Cc2ccn(C)c(=O)c2)CC1	8.133	
CC(NCC(=O)NCC(=O)Nc1ccc(F)cc1)c1cccs1 (stereo not given)	0.1791	
Cc1cc(C(=O)N2CC[C@H]3C[C@H](c4ccncn4)O[C@@H]3C2)c(C)[nH]1	-3.163	
COc1ccc(C(C(=O)O)N2CCC(Cn3cccn3)CC2)cc1F (stereo not given)		-7.781% and -11.29%
Cc1n[nH]c(C2CN(C(=O)c3cc4c(s3)CCC4)CCO2)n1 (stereo not given)		-3.516% and -12.52% and -10.81%
CCC(=O)N1CCC2(CC1)CNC(=O)c1cc(C)ccc1O2	7.401	
CN(C)c1ncc(-c2ccc(C(N)=O)cc2)c(C2CNCCO2)n1 (stereo not given)	-5.327	
CCOc1ncccc1NC(=O)Nc1c(C)nn(C(C)C)c1C	2.999	
O=C(O)C(F)(F)F.O=C(O)C(F)(F)F.O=C1CC2(CCN(Cc3cccnc3)C2)CN1c1ccc2c(c1)OCO2 (stereo not given)	12.41	
